These results are taken from PubChem BioAssay AID1626 (SRMLSC, 2009).

In all, about 220,000 compounds went through this assay and about 2,000 (0.91%) were called active. Roughly 2% stayed inconclusive and do not appear here. These entries were drawn from the full list. Results with a measured potency or affinity are listed apart. Values without a mark were called inactive. No stated cut-off is given here; in the data, inconclusive means inhibition above about 80% without an active follow-up result; inactive means below that; test concentration not stated here.

Broadly, the inhibition is the relative decrease from the control value, in per cent.

The assay is described as follows: M. tuberculosis H37Rv growth inhibitors, H37Rv strain (AID 1626).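 Further: bacteria incubated seven days before Alamar blue readout; 0% = bacteria only wells and 100% = bacteria with antibiotic wells.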 To be noted: hits give high values, concentration not given here.
In the case of `CC1CN(C(=O)N(C)C)CCN1C(=O)N(C)C` (configuration not stated), the inhibition is -15.9%. In the case of `CC(=O)c1c(-c2ccc(Cl)cc2Cl)noc1C` it was 2.75%. Take `COc1cc(NC(=O)c2ccc(OC)c([N+](=O)[O-])c2)ccc1NC(=O)c1ccco1`: the inhibition was -4.07%. For `COc1ccccc1NC(=S)N(Cc1ccco1)Cc1cc2cc(C)c(C)cc2[nH]c1=O`, the inhibition was 6.98%. Take `Cc1ccc(S(=O)(=O)Nc2nc3cc(C)c(C)cc3[nH]2)cc1`: the inhibition is 8.1%. In the case of `Cn1c(SCC(=O)N2CCCC2)nc2ccccc21` it was 3.37%; in that of `O=C(NCc1ccco1)c1cc2n(n1)C(C(F)(F)F)CC(c1ccc(F)cc1)N2` (configuration not stated), 42%; in that of `O=C(NCc1ccco1)c1cnn2c1NC(c1ccccc1)CC2C(F)(F)F` (configuration not stated), 2.86%. Take `O=C(NCc1ccco1)c1cc2n(n1)C(C(F)(F)F)CC(c1ccc(Br)cc1)N2` (configuration not stated): the inhibition is 74.2%. With `CCCn1cc(NC(=O)c2cc3n(n2)C(C(F)(F)F)CC(c2ccccc2)N3)cn1` (configuration not stated), the inhibition is 0.85%.

Regarding `O=C(O)c1cc2n(n1)C(C(F)(F)F)CC(c1ccccc1)N2` (configuration not stated), the inhibition was -8.1%. As for `Cc1nn(C)cc1CNC(=O)c1cnn2c1NC(c1ccc(Br)cc1)CC2C(F)(F)F` (configuration not stated), the inhibition is 3.8%. In the case of `O=C(NCc1cccc(Cl)c1)c1cnn2c1NC(c1ccco1)CC2C(F)(F)F` (configuration not stated) it was 6.69%; in that of `Cc1c(CNC(=O)c2cnn3c2NC(c2ccccc2)CC3C(F)(F)F)cnn1C` (configuration not stated), -9.25%. Then `Nc1nnc(CCCCCCCCCCc2nnc(N)s2)s1`, with -1.56%. As to `CC(C)(C)n1nc2c(c1NC(=O)COc1ccc(Cl)cc1)CS(=O)(=O)C2`, the inhibition is 1.01%. Then `CCN(C(=O)COC(=O)/C=C/c1ccc(S(=O)(=O)N2CCc3ccccc32)cc1)C1CCS(=O)(=O)C1` (configuration not stated), with -3.11%; and `Cc1c(Cl)cccc1S(=O)(=O)N1CCC(C(=O)NNC(=O)C2CC2)CC1`, with 0.53%; and `CCOC(=O)c1c(C)[nH]c(C(C)=O)c1C`, with -0.35%. As for `COC(=O)c1ccc(C2C(C(C)=O)=C(O)C(=O)N2CCO)cc1` (configuration not stated), the inhibition is -1.96%.

Take `COc1cccc(NC(=O)N[C@@H](Cc2ccccc2)C(=O)O)c1`: the inhibition was 1.84%.

For `CN(C)c1ccnc(SCc2ccccc2Cl)c1C#N`, the inhibition was 11.8%. In the case of `Cc1ccc(C2CC(C(F)(F)F)n3ncc(C(N)=O)c3N2)cc1` (configuration not stated) it was -4.41%; in that of `COc1cccc(C2CC(C(F)(F)F)n3ncc(C(=O)NCc4ccco4)c3N2)c1` (configuration not stated), 3.27%; in that of `Nc1nc(Cn2nnc(-c3ccccc3Cl)n2)nc(N2CCOCC2)n1`, -0.22%. Then `COc1ccc(Cl)cc1C(=O)NNC(=O)CCNC(C)=O`, with -6.02%; and `O=C1CS/C(=C/C(=O)c2ccccc2)N1`, with -2.65%; and `Cc1ccc(C(=O)/C=C2/NC(=O)CS2)cc1`, with -4.36%. Then `COC(=O)CN1C(=S)N(c2ccc(OC)cc2)C(=O)/C1=C/c1cccs1`, with 4.42%; and `c1ccc(Cc2nnc(N3CCOCC3)c3ccccc23)cc1`, with -4.25%; and `CN(C)S(=O)(=O)c1cc(C(=O)NCc2ccccc2)c(Cl)cc1Cl`, with -5.51%.

Take `COc1ccc(CCN(C)C(=O)c2ccc(S(=O)(=O)NCc3ccco3)cc2)cc1OC`: the inhibition was 2.54%. For `CC1=C2C3OC(=O)C(C)[C@@H]3CC[C@](C)(O)C2C2C3C4C5(C12)[C@H]1OC(=O)[C@@H](C)C1CC[C@]4(C)O[C@]5(C)[C@@H]3O` (some centres not stated), the inhibition was 17.2%. As for `Nc1ccc(-c2nc3ccc(N)cc3s2)cc1`, the inhibition was -3.52%. Then `Cc1nc2cc3sc(C)nc3cc2s1`, with -1.33%. In the case of `CCc1ccccc1NC(=O)CSC1=C(C#N)C(c2ccc3c(c2)OCO3)C2=C(CCCC2=O)N1` (configuration not stated) it was 4.73%. As for `CCN(CC)CCNc1nc2cc(OC)c(OC)cc2c2nc(-c3ccccc3)nn12`, the inhibition is 75%. In the case of `CCN(CC)CCCNc1nc2cc(OC)c(OC)cc2c2nc(-c3cccnc3)nn12` it was 7.65%; in that of `CC(C)C(NS(=O)(=O)c1cccs1)C(=O)N(C)Cc1ccccc1` (configuration not stated), -0.19%. Then `Cc1cc(NC(=O)CSc2nnc(C3CC3)n2N)c([N+](=O)[O-])cc1C`, with -1.15%; and `CCCCCCCn1c2c(c(=N)c3c1CCC3)CCCC2`, with 13.8%; and `CCCCCCCn1c2c(c(=N)c3ccccc31)CCC2`, with 9.19%. Then `CCCCCn1c2c(c(=N)c3ccccc31)CCC2`, with 7.75%; and `CCCCCCn1c2c(c(=N)c3c1CCC3)CCC2`, with 1.15%; and `CCCCn1c2c(c(=N)c3c1CCC3)CCC2`, with -7.84%.

As for `CCCCCCCCCn1c2c(c(=N)c3c1CCC3)CCC2`, the inhibition is 56.5%. In the case of `COC(=O)Cc1c(O)ccn(C2CC2)c1=O` it was -1.41%; in that of `CC(C)C(NS(=O)(=O)c1cccs1)C(=O)NCc1ccccc1Cl` (configuration not stated), -0.44%; in that of `Cn1c(SCC(=O)N2CCCc3ccccc32)nnc1-c1cccs1`, 11.9%. Then `COc1cc(NC(=O)c2ccc(Cl)cc2)c(OC)cc1NC(=O)CN1CCOCC1`, with -0.92%; and `COc1cc(NC(=O)c2ccccc2)c(OC)cc1NC(=O)CN1CCCCC1`, with 25.5%; and `Cc1cc(NC(=O)c2cc(-c3ccccc3)on2)no1`, with -3.83%.

As to `CCOC(=O)CC(=O)CSc1nc(C)cc(-c2cccnc2)c1C#N`, the inhibition was 0.1%.

As for `CN(C)CCCNc1nc2sc3c(c2c(=O)n1CCc1ccccc1)CCCCC3`, the inhibition was 76.4%. As to `O=c1c2c3c(sc2nc(NCCO)n1CCc1ccccc1)CCCCC3`, the inhibition is 5.74%.

`CCn1c(=O)n(CCc2ccccc2)c(=O)c2c3c(sc21)CCCC3`: the inhibition was 0.77%. Then `CN(C)CCCn1c(=O)n(Cc2ccco2)c(=O)c2c3c(sc21)CCCCC3`, with -6.11%; and `CC1=C(C(=O)Nc2ccccc2)C(c2ccccn2)n2nc(CCCO)nc2N1` (configuration not stated), with 2.92%; and `Cn1c(Sc2ccc(C(F)(F)F)cc2[N+](=O)[O-])nnc1-c1ccccc1`, with 0.5%. Then `CCc1ccc(CNCc2cccs2)cc1`, with -12.3%; and `CCc1nc(NCCc2ccccn2)c2nnn(Cc3ccccc3F)c2n1`, with 7.39%.

`CN1CCN(CCCNC(=O)c2ccc(/C=C3\Sc4ccccc4N(Cc4ccccc4F)C3=O)cc2)CC1`: the inhibition is 33.6%.

Take `CCN1CCN(CCCNC(=O)c2ccc(/C=C3/Sc4ccccc4N(Cc4ccccc4F)C3=O)cc2)CC1`: the inhibition is 1.17%. Then `NC(N)=NS(=O)(=O)c1ccc(NC(=S)NC(=O)/C=C/c2cccs2)cc1`, with 3.44%.

As to `c1cc(-c2ccncc2)ccn1`, the inhibition was 2.83%. In the case of `CCOC(=O)c1c(-c2ccncc2)csc1N` it was 9.94%; in that of `O=C(NC(=S)Nc1ccccc1[N+](=O)[O-])c1ccccc1Cl`, -1.52%; in that of `O=C(Nc1ccccc1)OCCCc1ccccc1`, 5.86%. With `COc1ccc(C2C=C(C34CC5CC(CC(C5)C3)C4)NC(=S)N2)cc1` (configuration not stated), the inhibition is 1.23%. Then `COC(=O)CSc1nc(C)cc(C)c1C#N`, with -8.05%; and `COC(=O)c1sc2cnccc2c1N`, with -1.77%; and `COC(=O)CSc1nc2cc(C)ccc2cc1C#N`, with -2.11%. In the case of `COC(=O)CSc1[nH]c(=O)cc(C)c1C#N` it was -7.37%; in that of `COC(=O)CSc1nc(-c2cccs2)ccc1C#N`, -2.21%. In the case of `COC(=O)c1sc2ccccc2c1N` it was 2.95%; in that of `COc1cc(SC)ccc1C(=O)OCC(=O)NC1CC1`, 2.29%. As for `CCOC(=O)CSc1snnc1C`, the inhibition was -2.01%.

Take `CN(c1ccccc1)S(=O)(=O)c1cccc(Cl)c1Cl`: the inhibition was -4.92%. In the case of `c1ccc(-c2ccnc3nc(N4CCN(c5ccccc5)CC4)nn23)cc1` it was 6.16%.

As to `c1ccc(Oc2ccc(-c3ccnc4nc(N5CCN(c6ccccc6)CC5)nn34)cc2)cc1`, the inhibition was 20.8%. Take `CNC(=S)NNC(=O)c1sccc1OCc1ccc(Cl)cc1Cl`: the inhibition was -2.33%. In the case of `N#CC1CCN(c2ncccc2[N+](=O)[O-])CC1` it was -9.15%. In the case of `COc1ccc(OC)c(-c2cc(C3CCN(c4ncccc4[N+](=O)[O-])CC3)[nH]n2)c1` it was -8.76%. In the case of `Cc1nnc(SCc2nc3ccccc3c(=O)n2-c2ccccc2Cl)n1N` it was 2.11%; in that of `Cc1cccc(C)c1NC(=O)c1c(C)nn(-c2ccccc2)c1Cl`, -2.35%. Consider `O=C(O)CSc1ccnc2cc(Cl)ccc12`, for which the inhibition is 3.22%.

Take `CCN(CC)C(=O)Oc1ccnc2cc(Cl)ccc12`: the inhibition was 2.84%. In the case of `O=C(COc1ccccc1Cl)Nc1ccc2c(c1)OCCO2` it was 5.61%. As for `CCc1ccccc1NC(=O)c1cc(C2CC2)on1`, the inhibition is 8.45%. As to `COC(=O)c1ccccc1NC(=O)c1cc(C2CC2)on1`, the inhibition was 4.32%. In the case of `COc1ccc(-c2csc(N3C(=O)C4C5c6ccccc6C(c6ccccc65)C4C3=O)n2)cc1` (configuration not stated) it was 49%.

For `CCc1c(C#N)c(SCCC(=O)Nc2ccc(F)cc2)nc2c1C(=O)CC(C)(C)C2`, the inhibition was 6.22%. Then `O=C(c1c(F)cccc1F)N1CCCC1`, with -1.31%; and `O=C(NC1CC1)c1cc2c(F)cccc2s1`, with -6.42%.

Take `COc1ccc(C(=O)OC(C(=O)c2ccc(C)cc2)c2ccccc2)cc1` (configuration not stated): the inhibition is 9.22%. In the case of `C/C(=N/NC(=O)c1cc(-c2ccc(Cl)s2)[nH]n1)c1ccco1` it was 40.6%.

As for `CC1(C)CC(=O)C=C(c2cccc3c2oc2ccccc23)C1`, the inhibition was 8.8%.
